BAZ2B inh – qHTS Assay for Inhibitors of BAZ2B | AlphaScreen BAZ2B-H3K14Ac peptide displacement | 4.4% of 360,000 active | AID 504333, 2011 | Bromodomain adjacent to zinc finger domain protein 2B (Homo sapiens), Q9UIF8 | Potency, µM (titrated, usually from 114 µM), most hits filed as inhibitors; note: nearly all actives have a fitted effect of over 60% in size
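Protein-peptide AlphaScreen: BAZ2B 50 nM, b-H3K14Ac 50 nM, 1x PBS pH 7.4 + 0.01% Tween-20. Preincubation 30 min RT; cpd 30 min RT (top 110 uM); beads 20 min RT, light-protected.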
HP1b binding inh – HTS for Inhibitors of HP1-beta Chromodomain Interactions with Methylated Histone Tails | AlphaScreen HP1-beta / biotin-H3K9me3 peptide binding | Potency, µM (highest dose often 114 µM), usual class: inhibitors | 0.56% of 390,000 active; note: nearly all actives have a fitted effect of over 70% in size
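Compound inhibition of the preformed complex between 50 nM HP1-beta and 50 nM biotinylated H3K9me3 peptide was read by AlphaScreen. Buffer was PBS pH 7.4 with 0.01% Tween-20. Incubations ran 30 min at room temperature, with 10 ug/mL donor/acceptor beads.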
JMJD2A Tudor inh – qHTS Assay for Inhibitors of JMJD2A-Tudor Domain | Lysine-specific demethylase 4A (Homo sapiens), O75164 | AlphaScreen JMJD2A-Tudor / H3K4me3 peptide binding | Potency, µM (titrated, usually from 114 µM), most hits filed as inhibitors | 4.4% of 390,000 active; note: nearly all actives have a fitted effect of over 50% in size
L3MBTL1 inh – qHTS Assay for the Inhibitors of L3MBTL1; Lethal(3)malignant brain tumor-like protein 1 (Homo sapiens), Q9Y468; AlphaScreen L3MBTL1–H3K9me1 peptide binding; Potency, µM (top dose mostly 57.1 µM), actives largely listed as inhibitors; 0.66% of 230,000 active; AID 485360, 2010; note: nearly all actives have a fitted effect of over 60% in size
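L3MBTL1 50 nM + b-AHA-H3(1-15)K9me1 75 nM, 30 min RT; compound added, 30 min RT; streptavidin donor/Ni-chelate acceptor beads 10 ug/mL each final, 30 min RT dark; AlphaScreen read.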
G9a block – qHTS Assay for Inhibitors of Histone Lysine Methyltransferase G9a | 8.8% of 350,000 active | G9a H3K9 monomethylation, AlphaScreen, 2 h | Potency, µM (titrated, usually from 102 µM), most hits filed as inhibitors; note: nearly all actives have a fitted effect of over 75% in size
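AlphaScreen detection with an anti-monomethyl H3K9 antibody quantified product after a 2 h room-temperature reaction containing 500 nM biotinylated H3K9 peptide, 20 µM SAM and 20 nM enzyme, which had been preincubated 15 min with compound.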
Numbers stand for hits; [ ] = dose if it differs, or a comment. Only some compounds are listed: those with a hit (about 11% of all), similar ones and a draw of the others. Calls come from the whole dose curve; as a rule, active = well fitted inhibition curve with a large enough effect; inconclusive = small, poorly fitted or top-dose-only effect; inactive = no such curve, though single readings can be large or run the other way.

CCOC(=O)c1c(NC(=O)c2cc(-c3ccc(OC)cc3)on2)sc(C)c1C was read as BAZ2B inh inactive, HP1b binding inh inactive, JMJD2A Tudor inh inactive and G9a block 8.91µM.
Screening CN(C)C(CNC(=O)C1CCCN1C(=O)c1cccs1)c1ccccc1 (stereo unspecified) returned HP1b binding inh inactive, JMJD2A Tudor inh inactive and L3MBTL1 inh inactive.
`C=CCn1c(C)cc(-c2csc(NC)n2)c1C` gave HP1b binding inh inconclusive, JMJD2A Tudor inh 40µM, L3MBTL1 inh inconclusive and G9a block 8.9µM.
`Cc1ccc(-n2c(=O)c3ccc(C(=O)NCc4ccccc4Cl)cc3n(Cc3cccc(F)c3)c2=O)cc1` gave HP1b binding inh inactive, JMJD2A Tudor inh inactive and G9a block inconclusive.
`COC(=O)CSc1ncc2c(n1)-c1ccccc1N(Cc1ccc(Cl)cc1)S2(=O)=O` gave BAZ2B inh inactive, HP1b binding inh inactive, JMJD2A Tudor inh inactive and G9a block inactive.
Screening COc1ccccc1C=NN1CCCCCC1 returned HP1b binding inh inconclusive and JMJD2A Tudor inh 44.7µM.
Screening COc1ccc(F)cc1S(=O)(=O)NCC(c1ccco1)S(=O)(=O)c1ccc(F)cc1 (stereo unspecified) returned BAZ2B inh inactive, HP1b binding inh inactive, JMJD2A Tudor inh inactive and G9a block inactive.
`N#CC1=C(N)C(C#N)(C#N)C(c2ccc[nH]2)C2CCCC=C12` (stereo unspecified) gave BAZ2B inh inactive, HP1b binding inh inactive, JMJD2A Tudor inh inactive, L3MBTL1 inh inactive and G9a block 35µM.
Screening CCOC(=O)c1cc(S(=O)(=O)Nc2ccccc2)[nH]n1 returned BAZ2B inh 79µM, HP1b binding inh inactive, JMJD2A Tudor inh inconclusive and G9a block 10µM.
CCOc1[nH]n(-c2ccccc2)c(=O)c1C=Nc1ccccc1 was read as BAZ2B inh inconclusive, HP1b binding inh inactive, JMJD2A Tudor inh inactive, L3MBTL1 inh inactive and G9a block 20µM.
Screening O=C(Nc1ccccc1)Nc1cccc2ccccc12 returned BAZ2B inh inactive, HP1b binding inh inactive, JMJD2A Tudor inh inactive and L3MBTL1 inh inactive.
For COc1ccc(OC)c(NC(=O)c2nc(S(=O)(=O)Cc3ccccc3)ncc2Cl)c1 the results were BAZ2B inh inactive, HP1b binding inh inactive, JMJD2A Tudor inh inactive and G9a block 35µM.
Screening CCSc1n[nH]c(=S)s1 returned BAZ2B inh inconclusive, HP1b binding inh inconclusive, JMJD2A Tudor inh 20µM and G9a block 1.4µM.
CCOc1ccc(C2=NC(c3ccc(OC)cc3)=Nc3ccc(Cl)cc3N2)cc1 was read as BAZ2B inh inactive, HP1b binding inh inactive, JMJD2A Tudor inh inactive and G9a block inactive.
Cc1ccc(C(=O)NC(=S)Nc2cccc3nsnc23)cc1 was read as BAZ2B inh inactive, HP1b binding inh inactive, JMJD2A Tudor inh inactive, L3MBTL1 inh inactive and G9a block 6.3µM.
`COc1cc(OC)c(C2=NOC(C(=O)Nc3ccc4c(c3)OCO4)C2)cc1Cl` (stereo unspecified) gave BAZ2B inh inactive, HP1b binding inh inactive, JMJD2A Tudor inh inactive, L3MBTL1 inh inactive and G9a block 40µM.
`CCc1cc(C)cc(OCCNC(=O)c2ncn[nH]2)c1` gave BAZ2B inh 50µM, HP1b binding inh inactive, JMJD2A Tudor inh inconclusive, L3MBTL1 inh inactive and G9a block inactive.
For c1ccc(-c2ccccc2OCCN2CCCC2)cc1 the results were BAZ2B inh 56µM, HP1b binding inh inconclusive, JMJD2A Tudor inh 22µM, L3MBTL1 inh inactive and G9a block 7.9µM.
`Cc1nnc(NC(=O)CN2C(=O)c3ccccc3S2(=O)=O)s1` gave BAZ2B inh inactive, HP1b binding inh inactive, JMJD2A Tudor inh inactive and G9a block 50µM.
For O=S(=O)(NC1CCCC(NS(=O)(=O)c2c(F)cccc2F)C1)c1ccc2c(c1)OCCO2 (stereo unspecified) the results were JMJD2A Tudor inh inactive.
For OCCN(Cc1ccccc1)Cc1cccc(C(F)(F)F)c1 the results were BAZ2B inh inconclusive, HP1b binding inh inconclusive, JMJD2A Tudor inh 7.9µM and G9a block 18µM.
COc1ccc(CC(=O)NCc2n[nH]c(=S)n2-c2ccc(Br)cc2)cc1 was read as BAZ2B inh inactive, HP1b binding inh inactive, JMJD2A Tudor inh inactive[11.4 µM] and G9a block inconclusive.
COC(=O)C1=C(CS(=O)(=O)c2cc(OC)ccc2OC)NC(=O)NC1c1ccc(O)c(OC)c1 (stereo unspecified) was read as BAZ2B inh inactive, HP1b binding inh inactive, JMJD2A Tudor inh inactive and G9a block inactive.
For COc1ccc(C(=O)Nc2ccc(S(=O)(=O)Nc3nccnc3OC)cc2)cc1 the results were BAZ2B inh inactive, HP1b binding inh inactive, JMJD2A Tudor inh inactive and G9a block inactive.
For O=C(CSc1ccccn1)N1CCNC1=O the results were HP1b binding inh inactive, JMJD2A Tudor inh inactive and L3MBTL1 inh inactive.
CCOC(=O)C1(Cc2cccc(F)c2)CCN(C2CCOCC2)CC1 was read as BAZ2B inh inactive, HP1b binding inh inactive, JMJD2A Tudor inh inactive, L3MBTL1 inh inactive and G9a block inactive.
For CC(/C=N/n1c(-c2ccncc2)n[nH]c1=S)=C\c1ccco1 the results were BAZ2B inh inconclusive, HP1b binding inh inactive and JMJD2A Tudor inh 5µM.
`O=C(CCn1cccc1)NCc1ccc2c(c1)OCO2` gave BAZ2B inh 50.1µM, HP1b binding inh inconclusive, JMJD2A Tudor inh inconclusive, L3MBTL1 inh inactive and G9a block inconclusive.
COc1cccc(CN2CCN(C(=O)c3cccc4ccccc34)CC2)c1OC was read as BAZ2B inh 56.2µM, HP1b binding inh 20µM, JMJD2A Tudor inh 3.98µM and G9a block inconclusive.
O=C(c1ccco1)N1CCN(Cc2ccccc2Br)CC1 was read as BAZ2B inh 31.6µM, HP1b binding inh inconclusive, JMJD2A Tudor inh 8.91µM and G9a block 20µM.
Screening CCC(=O)NC(c1ccco1)c1cc(Cl)c2ccccc2c1O (stereo unspecified) returned BAZ2B inh inactive, HP1b binding inh inactive, JMJD2A Tudor inh inactive, L3MBTL1 inh inactive and G9a block inactive[0.501 µM].
Screening CC(C)OCCCNC(=O)c1cn(C)c2ccc(S(=O)(=O)N3CCCCCC3)cc2c1=O returned HP1b binding inh inactive, JMJD2A Tudor inh inactive and G9a block inactive.

Screens as filed in PubChem.
